Here are results for 8 compounds from PubChem BioAssay (NCATS).

Values without a mark were called inactive. Results filed as inconclusive are left out. Calls of active or inactive are those of the source. Unless noted, the call rests on the fitted dose curve; in most records, active means well fitted curve in either direction with a large enough effect (not every such curve was filed as active); inconclusive means small, poorly fitted or top-dose-only effect, or another doubt; inactive means flat fitted curve, though single readings scatter. Bounds are passed on as bounds.

Experiment [1] concerns the target Lysosomal acid glucosylceramidase (Homo sapiens) (UniProt P04062). The experiment in a line: Glucocerebrosidase-p2 (AID 348; in the data active means potency below about 10 µM; further: potency means the concentration at half of the fitted maximal effect). As to conditions: purified GBA, blue fluorogenic substrate, 40 min. The method, boiled down:
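Compounds titrated from 0.6 nM upwards against 0.2 nM enzyme in pH 5.9 citric acid/KH2PO4, taurocholate, tween-20; blue fluorogenic substrate 80 uM, 40 min room temperature, stopped and read Ex 365/Em 440 for AC50.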

Experiment [2] in a line: AP1 Signaling Pathway (AID 357).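 Further: ME-180 reporter cells stimulated with EGF at its EC50 level; on the % scale 0 is the no-effect control and ±100 the full control effect.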 As to conditions: ME-180 AP-1-bla reporter, EGF-induced, beta-lactamase ratio, 5 h; at 7.69 µM (top of the series) unless noted. The method, boiled down: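 A ratiometric CCF4 readout (405 nm excitation; 460 and 530 nm emission) quantified AP-1-driven beta-lactamase in ME-180 cells after 5 h with compound and EC50 EGF; AC50 values were derived for activators and inhibitors.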

In experiment [3] the target is Cytochrome P450 1A2 (Homo sapiens) (UniProt P05177). The experiment in a line: p450-cyp1a2 (AID 410; calls by dose curve; further: potency means the concentration at half of the fitted maximal effect). As to conditions: recombinant CYP1A2, luciferin-ME demethylation, luminescence; series mostly up to 11.4 µM. The method, boiled down:
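20nM CYP1A2 with 100uM Luciferin-ME (at Km) in 100mM KPO4; compound preincubated 10 min, NADPH regeneration added, 60 min at room temperature. Luciferin quantified by luminescence after detection reagent; normalized to 57 uM furafylline.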

The nature of experiment [4]: NFAT Signaling Pathway (AID 444).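 Further: carbachol stimulus at about its EC50 of 1 µM final; on the % scale 0 is the no-effect control and ±100 the full control effect.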 As to conditions: Jurkat NFAT-bla M1, carbachol, beta-lactamase ratio, 5 h; at 7.69 µM (top of the series) unless noted. The method, boiled down: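 Jurkat cells with NFAT-driven β-lactamase reporter and co-expressed M1 receptor, stimulated with carbachol (final 1 uM, ~EC50), compound titration, 5 h at 37 °C. CCF4 loaded 1 h at RT; 460/530 nm ratio gave %activity and AC50.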

The nature of experiment [5]: Stat Signaling Pathway (AID 446).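 Further: ME-180 cervical cancer cells given 40 pM IL-6 alongside compound; SIE-controlled beta-lactamase reporter measured as 460/530 nm FRET emission ratio; on the % scale 0 is the no-effect control and ±100 the full control effect.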 As to conditions: ME-180 SIE beta-lactamase reporter, IL-6 stimulated, 5 h; at 7.69 µM (top of the series) unless noted. An outline of the steps:
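ME-180 cells carrying a SIE-driven beta-lactamase reporter are stimulated with 40 pM IL-6 for 5 h at 37C in the presence of compound. The 460/530 nm FRET substrate ratio is read after 2.5 h at RT. Data are normalised to 300 pM IL-6 and to 125 nM JAK inhibitor controls.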

Experiment [6] deals with Glucocorticoid receptor (Homo sapiens) (UniProt P04150). Put plainly: GR-GFP Redistribution (AID 450;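 active means compounds whose dose series gives a full or clear partial fitted curve of increased nuclear translocation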; further: potency means the concentration at half of the fitted maximal effect). As to conditions: U2OS GR-GFP nuclear translocation, laser cytometry, 2 h.
Chain of Glucocorticoid receptor (Homo sapiens) (P04150 whole entry, looked up): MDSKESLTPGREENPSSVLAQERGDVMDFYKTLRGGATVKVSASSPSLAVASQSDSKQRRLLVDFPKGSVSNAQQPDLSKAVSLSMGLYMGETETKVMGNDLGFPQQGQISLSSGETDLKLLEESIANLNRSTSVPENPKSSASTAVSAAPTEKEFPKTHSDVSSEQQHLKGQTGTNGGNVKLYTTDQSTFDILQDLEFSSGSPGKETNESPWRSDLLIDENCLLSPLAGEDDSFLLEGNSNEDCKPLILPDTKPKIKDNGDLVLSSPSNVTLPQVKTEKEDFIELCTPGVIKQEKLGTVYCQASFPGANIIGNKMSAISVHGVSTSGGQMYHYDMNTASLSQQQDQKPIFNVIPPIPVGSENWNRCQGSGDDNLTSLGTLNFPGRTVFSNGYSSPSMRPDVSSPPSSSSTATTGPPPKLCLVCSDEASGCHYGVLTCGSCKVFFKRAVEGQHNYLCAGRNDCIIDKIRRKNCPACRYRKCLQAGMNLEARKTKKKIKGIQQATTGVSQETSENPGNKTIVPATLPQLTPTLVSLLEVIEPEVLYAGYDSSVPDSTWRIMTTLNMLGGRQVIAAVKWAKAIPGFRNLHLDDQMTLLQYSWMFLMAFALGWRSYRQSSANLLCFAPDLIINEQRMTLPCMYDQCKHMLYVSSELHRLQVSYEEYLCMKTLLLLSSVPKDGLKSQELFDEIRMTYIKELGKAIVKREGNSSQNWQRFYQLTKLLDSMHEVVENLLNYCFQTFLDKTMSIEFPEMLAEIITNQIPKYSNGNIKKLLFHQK
Experiment [7] shares this target. Put plainly: GR-EFC Redistribution (AID 451; calls by dose curve; further: potency means the concentration at half of the fitted maximal effect). As to conditions: CHO-K1 GR-EFC translocation, beta-gal luminescence, 2 h. An outline of the steps:
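CHO-K1 cells expressing nuclear EA and GR-ED fragments of b-gal; compounds titrated up to 46 uM final, 2 h at 37 C. GR nuclear translocation read as complemented b-gal luminescence after 1 h RT detection.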

In experiment [8] the target is 3',5'-cyclic-AMP phosphodiesterase 4B (Homo sapiens) (UniProt Q07343). The experiment in a line: qHTS Assay for Inhibitors of PDE-IV (AID 607; active means well fitted activation curve with a large enough effect in the main read-out, with a control signal flat, not every such curve was filed as active; further: % of control where 0% means no effect). As to conditions: HEK293 ACTOne CNG channel cells, membrane potential fluorescence; series mostly up to 22.9 µM. An outline of the steps:
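HEK293 ACTOne cells with CNG channel (1000/well), endogenous PDE4; membrane potential dye, compounds up to 22.9 uM final. Fluorescence Ex 535/Em 590; RO 20-1724 (100 uM final) as reference.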
A general note: qHTS replaces the single test concentration by a dilution series.

Experiment [9] concerns the target Cytochrome P450 2C9 (Homo sapiens) (UniProt P11712). Put plainly: qHTS Assay for Inhibitors and Substrates of Cytochrome P450 2C9 (AID 883; active means well fitted curve in the direction sought with a large enough effect; an effect the other way counts as inactive or inconclusive; further: potency means the concentration at half of the fitted maximal effect; nearly all actives have a fitted effect of over 60% in size). As to conditions: recombinant CYP2C9, luciferin-H luminescence, 60 min; series mostly up to 11.4 µM. The method, boiled down: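 Human CYP2C9 (10nM) with Luciferin-H at 100uM (its KM) in 25mM KPO4; compound preincubated 10 min at 37C, then NADPH regeneration for 60 min at 37C. Luciferin read by luminescence after detection reagent; normalized to 57uM sulphaphenazole as full inhibition.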

The target of experiment [10] is Cytochrome P450 3A4 (Homo sapiens) (UniProt P08684). The experiment in a line: qHTS Assay for Inhibitors and Substrates of Cytochrome P450 3A4 (AID 884; active means well fitted curve in the direction sought with a large enough effect; an effect the other way counts as inactive or inconclusive; further: nearly all actives have a fitted effect of over 50% in size; further: potency means the concentration at half of the fitted maximal effect). As to conditions: recombinant CYP3A4, Luciferin-PPXE luminescence; series mostly up to 57.1 µM. The method, boiled down: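 20 nM human CYP3A4 with 25 uM Luciferin-PPXE (at KM) in 200 mM KPO4, preincubated 10 min with compound; NADPH regeneration started a 60 min RT reaction. Luciferin detected by luminescence, normalized to 57 uM ketoconazole as full inhibition.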
Chain of Cytochrome P450 3A4 (Homo sapiens) (P08684 whole entry, looked up): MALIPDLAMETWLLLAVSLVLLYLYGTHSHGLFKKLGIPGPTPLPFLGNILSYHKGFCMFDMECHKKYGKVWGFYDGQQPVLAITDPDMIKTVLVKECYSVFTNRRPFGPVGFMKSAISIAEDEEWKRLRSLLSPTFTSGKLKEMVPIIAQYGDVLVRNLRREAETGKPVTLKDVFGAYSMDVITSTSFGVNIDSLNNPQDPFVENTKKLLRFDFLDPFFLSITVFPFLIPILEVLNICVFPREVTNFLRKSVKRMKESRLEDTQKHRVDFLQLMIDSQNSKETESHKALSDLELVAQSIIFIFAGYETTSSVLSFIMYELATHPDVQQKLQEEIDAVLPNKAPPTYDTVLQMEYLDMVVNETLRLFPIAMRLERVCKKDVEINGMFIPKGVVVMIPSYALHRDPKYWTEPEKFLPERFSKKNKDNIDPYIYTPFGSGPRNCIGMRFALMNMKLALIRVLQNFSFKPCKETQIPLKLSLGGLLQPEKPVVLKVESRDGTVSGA

The target is the same in experiment [11]. The experiment in a line: qHTS Assay for Activators of Cytochrome P450 3A4 (AID 885; active means well fitted curve in the direction sought with a large enough effect; an effect the other way counts as inactive or inconclusive; further: nearly all actives have a fitted effect of over 65% in size). As to conditions: recombinant CYP3A4, Luciferin-PPXE luminescence, 60 min; series mostly up to 11.4 µM. The method, boiled down: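 Human CYP3A4 (20 nM) with Luciferin-PPXE at 25 uM (its KM) in 200 mM KPO4; 10 min compound preincubation, then NADPH regeneration and 60 min reaction at RT. Luciferin read by luminescence; normalized to 57 uM ketoconazole full inhibition.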

Experiment [12] addresses Mitogen-activated protein kinase 10 (Mus musculus) (UniProt Q61831). The experiment in a line: JNK3 AlphaScreen Assay (AID 530).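 Further: kinase came from lysate of stimulated human HepG2 cells; signal reports phosphorylation of biotinylated GST-cJun 1-79 at Ser73 with 10 µM ATP; on the % scale 0 is the no-effect control and ±100 the full control effect.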 As to conditions: JNK3 lysate, c-Jun phosphorylation; series mostly up to 11.4 µM. An outline of the steps:
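Pre-activated (IL-1β/TNFα) JNK3 in HepG2 lysates phosphorylates biotin-GST-cJun(1-79), 10 uM ATP; anti-phospho-cJun(Ser73) AlphaScreen read at room temperature, pH 7.6 Tris buffer. Compounds pre-incubated 15 min as titrations.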
For orientation: In Alpha technology, singlet oxygen from a donor bead excites a nearby acceptor bead.

Experiment [13] can be described thus: qHTS profiling for inhibitors of Plasmodium falciparum proliferation (AID 504749; active means well fitted curve in the direction sought with a large enough effect; an effect the other way counts as inactive or inconclusive;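 further: 0% = DMSO vehicle and full inhibition = artemisinin control; nearly all actives have a fitted effect of over 60% in size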). As to conditions: P. falciparum in erythrocytes, SYBR Green DNA, 72 h, at 28.7 µM (top of the series). An outline of the steps:
(§1)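 P. falciparum-infected erythrocytes (0.3% parasitemia, 2.5% hematocrit) incubated with compound 72 h at 37 C, 5% CO2. Parasite DNA detected by SYBR Green after lysis, overnight at room temperature; normalised to 0.29 uM artemisinin and DMSO.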

The next experiment has as its system CP192. The description is as above. As to conditions: P. falciparum in erythrocytes, SYBR Green DNA, 72 h; series mostly up to 28.7 µM. The method, boiled down:
as §1

The next experiment relates to CP194. Described as above. As to conditions: P. falciparum in erythrocytes, SYBR Green DNA, 72 h; series mostly up to 28.7 µM. The method, boiled down:
as §1

A further experiment deals with CP203. The description is as above. As to conditions: P. falciparum in erythrocytes, SYBR Green DNA, 72 h; series mostly up to 28.7 µM. An outline of the steps:
as §1

The test system of the next experiment is W2. The experiment is described as above. As to conditions: P. falciparum in erythrocytes, SYBR Green DNA, 72 h; series mostly up to 28.7 µM. An outline of the steps: as §1
The target in experiment [14] is Cytochrome P450 2C19 (Homo sapiens) (UniProt P33261). The experiment in a line: qHTS Assay for Inhibitors and Substrates of Cytochrome P450 2C19 (AID 899; active means well fitted curve in the direction sought with a large enough effect; an effect the other way counts as inactive or inconclusive; further: on the % scale 0 is the no-effect control and ±100 the full control effect; nearly all actives have a fitted effect of over 60% in size). As to conditions: recombinant CYP2C19, luciferin-H EGE luminescence; series mostly up to 11.4 µM. The method, boiled down:
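5 nM human CYP2C19 with 10uM Luciferin-H EGE (at KM) in 50mM KPO4, compound preincubated 10 min at 37C, then NADPH regeneration for 60 min at 37C. Luciferin read by luminescence after detection reagent; normalized to 57uM ketoconazole as full inhibition.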

A short description of experiment [15]: qHTS Assay for Identification of Small Molecule Agonists for Hypoxia Response Element Signaling Pathway (AID 914; active means well fitted activation curve with a large enough effect in the signal ratio, with a control signal flat, not every such curve was filed as active; the % refers to the signal ratio; further: % of control where 0% means no effect). As to conditions: ME-180 (cervical carcinoma) HRE-bla reporter, beta-lactamase ratio, CoCl2, 17 h; activation: stronger effect = higher value. The method, boiled down:
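qHTS titration; ME-180 HRE-bla cells; EC50 CoCl2 co-treatment, 17 h at 37 degrees Celsius; CCF4 dye, ex 405nm, em 460nm and 530nm; %Activity from ratio; AC50.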

Chain of 3',5'-cyclic-AMP phosphodiesterase 4B (Homo sapiens) (Q07343 whole entry, looked up): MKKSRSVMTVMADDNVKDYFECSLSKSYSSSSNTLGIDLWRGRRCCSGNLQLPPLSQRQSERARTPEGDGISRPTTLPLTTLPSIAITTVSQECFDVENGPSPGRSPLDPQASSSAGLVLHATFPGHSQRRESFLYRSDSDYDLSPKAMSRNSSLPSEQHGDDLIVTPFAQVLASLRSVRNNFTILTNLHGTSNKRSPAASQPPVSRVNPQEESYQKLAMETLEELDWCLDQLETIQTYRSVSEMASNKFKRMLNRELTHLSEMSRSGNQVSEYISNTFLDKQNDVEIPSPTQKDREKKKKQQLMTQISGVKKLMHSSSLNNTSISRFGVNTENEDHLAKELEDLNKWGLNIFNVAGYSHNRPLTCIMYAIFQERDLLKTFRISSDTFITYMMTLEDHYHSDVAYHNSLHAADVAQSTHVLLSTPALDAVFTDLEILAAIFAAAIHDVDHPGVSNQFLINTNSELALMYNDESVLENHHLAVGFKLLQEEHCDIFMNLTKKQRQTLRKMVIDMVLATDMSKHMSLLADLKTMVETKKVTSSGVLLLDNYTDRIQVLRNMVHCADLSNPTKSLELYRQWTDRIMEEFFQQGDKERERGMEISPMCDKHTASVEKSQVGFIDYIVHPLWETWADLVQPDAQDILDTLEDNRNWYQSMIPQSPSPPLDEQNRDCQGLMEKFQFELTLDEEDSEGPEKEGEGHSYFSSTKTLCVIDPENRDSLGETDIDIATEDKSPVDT
Chain of Cytochrome P450 1A2 (Homo sapiens) (P05177 whole entry, looked up): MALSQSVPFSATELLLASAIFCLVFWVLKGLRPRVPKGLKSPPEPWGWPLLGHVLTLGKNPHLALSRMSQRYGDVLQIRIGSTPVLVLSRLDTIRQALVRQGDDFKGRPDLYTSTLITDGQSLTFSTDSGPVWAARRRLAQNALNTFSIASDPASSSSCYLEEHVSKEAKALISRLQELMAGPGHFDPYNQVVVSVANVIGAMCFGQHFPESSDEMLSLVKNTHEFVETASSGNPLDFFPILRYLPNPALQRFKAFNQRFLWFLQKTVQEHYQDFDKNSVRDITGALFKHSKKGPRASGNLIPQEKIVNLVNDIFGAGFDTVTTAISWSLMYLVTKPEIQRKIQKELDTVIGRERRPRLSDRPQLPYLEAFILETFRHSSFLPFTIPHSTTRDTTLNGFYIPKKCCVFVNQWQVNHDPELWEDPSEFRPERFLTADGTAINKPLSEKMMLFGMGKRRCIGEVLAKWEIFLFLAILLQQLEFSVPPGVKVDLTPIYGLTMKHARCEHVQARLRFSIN
Chain of Lysosomal acid glucosylceramidase (Homo sapiens) (P04062 whole entry, looked up): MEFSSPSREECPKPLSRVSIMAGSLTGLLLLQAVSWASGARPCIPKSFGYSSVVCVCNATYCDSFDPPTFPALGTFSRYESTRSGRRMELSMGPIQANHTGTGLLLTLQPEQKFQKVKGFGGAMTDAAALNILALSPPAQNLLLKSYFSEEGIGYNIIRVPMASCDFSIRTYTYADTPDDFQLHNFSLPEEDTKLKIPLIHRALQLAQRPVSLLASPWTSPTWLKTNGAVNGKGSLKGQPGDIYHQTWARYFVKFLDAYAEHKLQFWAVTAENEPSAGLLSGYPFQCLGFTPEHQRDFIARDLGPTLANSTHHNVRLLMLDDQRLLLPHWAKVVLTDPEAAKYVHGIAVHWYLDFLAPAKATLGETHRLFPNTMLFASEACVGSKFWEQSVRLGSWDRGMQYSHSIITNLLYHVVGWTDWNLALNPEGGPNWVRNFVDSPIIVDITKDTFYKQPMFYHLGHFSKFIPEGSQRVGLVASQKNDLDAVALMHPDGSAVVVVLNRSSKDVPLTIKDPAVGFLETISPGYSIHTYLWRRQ
Chain of Cytochrome P450 2C9 (Homo sapiens) (P11712 whole entry, looked up): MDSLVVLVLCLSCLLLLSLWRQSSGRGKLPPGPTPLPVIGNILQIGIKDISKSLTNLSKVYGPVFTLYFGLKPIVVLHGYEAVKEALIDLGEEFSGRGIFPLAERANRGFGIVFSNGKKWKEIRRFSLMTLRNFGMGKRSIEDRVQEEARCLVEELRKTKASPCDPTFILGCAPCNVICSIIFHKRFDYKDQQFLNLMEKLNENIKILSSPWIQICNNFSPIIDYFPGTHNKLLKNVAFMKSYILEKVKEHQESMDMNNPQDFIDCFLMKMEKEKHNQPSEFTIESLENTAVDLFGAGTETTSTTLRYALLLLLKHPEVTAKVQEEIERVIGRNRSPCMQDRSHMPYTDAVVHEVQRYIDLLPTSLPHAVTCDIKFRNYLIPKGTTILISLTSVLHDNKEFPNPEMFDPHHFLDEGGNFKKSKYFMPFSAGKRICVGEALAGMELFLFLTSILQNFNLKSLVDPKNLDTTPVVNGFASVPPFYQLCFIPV
Chain of Cytochrome P450 2C19 (Homo sapiens) (P33261 whole entry, looked up): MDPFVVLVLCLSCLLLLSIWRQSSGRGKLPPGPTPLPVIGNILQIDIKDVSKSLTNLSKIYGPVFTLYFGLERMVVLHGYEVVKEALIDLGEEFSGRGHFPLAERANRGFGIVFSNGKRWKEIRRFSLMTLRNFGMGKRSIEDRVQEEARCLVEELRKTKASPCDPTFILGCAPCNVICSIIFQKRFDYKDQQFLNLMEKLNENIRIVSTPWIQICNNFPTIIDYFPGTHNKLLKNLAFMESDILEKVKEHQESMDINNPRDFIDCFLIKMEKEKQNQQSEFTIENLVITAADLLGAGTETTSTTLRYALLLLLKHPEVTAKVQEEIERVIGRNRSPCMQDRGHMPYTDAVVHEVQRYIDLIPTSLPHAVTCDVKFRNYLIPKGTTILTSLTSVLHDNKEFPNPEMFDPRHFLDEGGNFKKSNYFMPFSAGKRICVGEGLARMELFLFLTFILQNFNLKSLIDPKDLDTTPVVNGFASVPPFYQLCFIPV

As for `COCCn1c(=O)c(-c2cccs2)nc2cnc(Oc3ccc(OC)cc3)nc21`, the Potency in experiment [1] was greater than 11.4 µM; in experiment [3], 2.51 µM (active); in experiment [6], greater than 9.22 µM; in experiment [7] it was greater than 46 µM; in experiment [9], 5.01 µM (active); in experiment [10], 0.794 µM (active). Also, the activity change, negative = inhibition is -1.43% in experiment [2] and 15.8% in experiment [4]. In experiment [5], the activity, negative = inhibition was 11.7%. Also, the Potency entry in experiment [8] and in [11] was “inactive” in each case.
With `N#[N+]c1ccc(Nc2ccccc2)cc1`, the Potency in [1] was greater than 11.4 µM. The activity change, negative = inhibition is -0.339% in experiment [2] and -28.8% in [4]. For the same compound, the Potency entry in [3], in experiment [12] and in [8] was “inactive” in each case. Besides, the activity, negative = inhibition in [5] was -16.1%.
On to `N[C@@H](Cc1ccccc1)C(=O)O`, for which, in experiment [1], the Potency was greater than 11.4 µM. Moreover, the figures for the activity change, negative = inhibition in experiment [2] and in experiment [4] were 3.61% and 14.5%, respectively. Also, the Potency result (in [3]; in [12]; in experiment [8]; in experiment [10]; in the experiment on CP192; in the experiment on CP194) was “inactive” throughout. Further, the Potency result with CP203 and in the experiment on W2 was “inactive” each time. The activity, negative = inhibition in experiment [5] was 12.6%; in experiment [13] (parasite line A) it was 4.49%; in experiment [13] (parasite line B), -0.635%.
`CSc1nnnc2ccccc12`: the Potency was greater than 11.4 µM in [1], 3.16 µM (active) in experiment [3] and greater than 46 µM in experiment [6]. The activity change, negative = inhibition in [2] was -4.35%; in experiment [4] it was 3.54%. Moreover, in [5], the activity, negative = inhibition is 0.181%. For the same compound, the Potency entry in experiment [12], in experiment [8] and in experiment [14] was “inactive” each time.
Consider `COc1ccc(C(=O)N2CCC3(CCCN(C(=O)Nc4cccc(F)c4)C3)CC2)cc1`, for which the Potency in experiment [1] was greater than 11.4 µM; in experiment [3], 20 µM (active); in experiment [7], greater than 46 µM. In addition, the values for the activity change, negative = inhibition in [2] and in experiment [4] were -10.3% and 5.86%, respectively. The activity, negative = inhibition in experiment [5] is -13.8%. Moreover, the Potency entry in [12] and in [11] was “inactive” throughout. Further, in experiment [15], the activation is -19.5%.
For the compound `O=C(O)[C@@H](O)Cc1ccccn1`, the Potency in [1] is greater than 11.4 µM; in experiment [6], greater than 46 µM. In addition, the activity change, negative = inhibition was 4.97% in [2] and 2.96% in experiment [4]. The Potency result in experiment [3], in experiment [12] and in experiment [8] was “inactive” each time. Also, in experiment [5], the activity, negative = inhibition is 4.36%. Also, the activation in [15] is 0.65%.
On to `O=C(O)c1cc(C(=O)C(=O)c2cc(C(=O)O)c(O)c3ccccc23)c2ccccc2c1O`, for which the Potency in experiment [1] is greater than 11.4 µM; in [6], greater than 46 µM; in experiment [7], greater than 9.22 µM; in experiment [9] it was 0.316 µM (active). Besides, the activity change, negative = inhibition in experiment [2] was 22.7%; in experiment [4], 10.6%. The Potency entry in experiment [3] is “inactive”. The activity, negative = inhibition in experiment [5] was 0.955%.
Regarding `CCN1CCCCC(=N/O)/C(=N/O)CCCC1`, the figures for the Potency in experiment [1] and in experiment [6] were greater than 11.4 µM and greater than 46 µM, respectively. The activity change, negative = inhibition was -1.64% in experiment [2] and -10.8% in experiment [4]. For the same compound, the Potency entry in experiment [3], in experiment [12] and in experiment [8] was “inactive” throughout. Further, the activity, negative = inhibition in [5] is 2.5%.
